Residual activity data for six compounds are collected here from ChEMBL document CHEMBL2218924, “A broad activity screen in support of a chemogenomic map for kinase signalling research and drug discovery” (Biochem J, 2013).

Test [1] concerns the target T1, Protein kinase C zeta type (Homo sapiens) (UniProt Q05513).
T1 sequence (whole entry): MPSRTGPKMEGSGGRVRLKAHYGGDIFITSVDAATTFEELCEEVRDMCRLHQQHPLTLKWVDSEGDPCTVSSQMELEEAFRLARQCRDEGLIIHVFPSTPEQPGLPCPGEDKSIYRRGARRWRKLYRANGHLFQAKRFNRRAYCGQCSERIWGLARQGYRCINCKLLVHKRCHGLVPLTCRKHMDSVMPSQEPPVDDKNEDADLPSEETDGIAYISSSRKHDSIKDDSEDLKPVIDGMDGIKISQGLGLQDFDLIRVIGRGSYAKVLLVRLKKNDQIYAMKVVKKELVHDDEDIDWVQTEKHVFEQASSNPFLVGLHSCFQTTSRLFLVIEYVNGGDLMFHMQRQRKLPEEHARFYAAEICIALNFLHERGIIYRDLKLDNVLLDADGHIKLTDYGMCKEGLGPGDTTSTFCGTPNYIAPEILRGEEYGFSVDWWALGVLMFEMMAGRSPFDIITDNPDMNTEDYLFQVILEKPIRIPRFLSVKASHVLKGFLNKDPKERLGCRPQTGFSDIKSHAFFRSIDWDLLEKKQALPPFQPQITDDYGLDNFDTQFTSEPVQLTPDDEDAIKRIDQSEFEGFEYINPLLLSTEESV
The following applies: at 1 µM.

The target of test [2] is T2, Mitogen-activated protein kinase kinase kinase 5 (Homo sapiens) (UniProt Q99683).
T2 sequence (whole entry): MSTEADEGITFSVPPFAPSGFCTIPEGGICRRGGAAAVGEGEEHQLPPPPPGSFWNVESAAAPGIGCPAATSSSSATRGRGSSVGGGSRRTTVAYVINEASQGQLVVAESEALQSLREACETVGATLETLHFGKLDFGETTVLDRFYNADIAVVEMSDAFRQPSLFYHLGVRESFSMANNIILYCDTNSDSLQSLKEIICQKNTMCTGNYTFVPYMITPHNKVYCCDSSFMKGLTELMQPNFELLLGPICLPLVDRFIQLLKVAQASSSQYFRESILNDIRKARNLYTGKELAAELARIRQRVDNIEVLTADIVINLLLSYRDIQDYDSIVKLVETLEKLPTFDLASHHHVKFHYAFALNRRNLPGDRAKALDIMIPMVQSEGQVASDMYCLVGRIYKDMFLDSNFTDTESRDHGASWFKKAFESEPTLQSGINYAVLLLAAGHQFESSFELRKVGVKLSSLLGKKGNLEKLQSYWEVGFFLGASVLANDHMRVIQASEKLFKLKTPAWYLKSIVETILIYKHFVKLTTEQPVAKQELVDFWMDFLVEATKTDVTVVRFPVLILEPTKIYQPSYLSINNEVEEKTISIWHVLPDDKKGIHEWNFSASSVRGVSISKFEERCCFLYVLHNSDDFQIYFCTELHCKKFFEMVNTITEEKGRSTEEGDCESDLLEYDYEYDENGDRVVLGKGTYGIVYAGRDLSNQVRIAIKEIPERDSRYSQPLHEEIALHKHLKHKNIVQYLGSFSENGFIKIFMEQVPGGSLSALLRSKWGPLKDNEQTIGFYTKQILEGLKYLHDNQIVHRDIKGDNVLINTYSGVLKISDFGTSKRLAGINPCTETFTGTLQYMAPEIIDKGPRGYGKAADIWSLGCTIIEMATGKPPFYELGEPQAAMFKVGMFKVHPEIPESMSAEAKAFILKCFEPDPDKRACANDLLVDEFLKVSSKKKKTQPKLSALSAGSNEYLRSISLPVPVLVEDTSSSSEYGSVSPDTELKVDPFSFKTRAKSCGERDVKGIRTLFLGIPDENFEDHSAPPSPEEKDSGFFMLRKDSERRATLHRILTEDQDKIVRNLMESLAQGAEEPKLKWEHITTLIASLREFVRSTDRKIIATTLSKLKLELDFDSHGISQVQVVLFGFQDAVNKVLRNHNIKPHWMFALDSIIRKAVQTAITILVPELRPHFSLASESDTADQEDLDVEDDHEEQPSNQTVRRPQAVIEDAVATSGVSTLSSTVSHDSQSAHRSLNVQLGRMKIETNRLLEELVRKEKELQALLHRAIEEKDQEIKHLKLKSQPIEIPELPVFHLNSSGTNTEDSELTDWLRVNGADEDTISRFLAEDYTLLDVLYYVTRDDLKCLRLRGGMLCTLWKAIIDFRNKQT
The following applies: at 10 µM.

The target in test [3] is Tyrosine-protein kinase ABL1 (Homo sapiens) (UniProt P00519). The following applies: at 1 µM.
Tyrosine-protein kinase ABL1 (Homo sapiens), sequence (P00519 whole entry): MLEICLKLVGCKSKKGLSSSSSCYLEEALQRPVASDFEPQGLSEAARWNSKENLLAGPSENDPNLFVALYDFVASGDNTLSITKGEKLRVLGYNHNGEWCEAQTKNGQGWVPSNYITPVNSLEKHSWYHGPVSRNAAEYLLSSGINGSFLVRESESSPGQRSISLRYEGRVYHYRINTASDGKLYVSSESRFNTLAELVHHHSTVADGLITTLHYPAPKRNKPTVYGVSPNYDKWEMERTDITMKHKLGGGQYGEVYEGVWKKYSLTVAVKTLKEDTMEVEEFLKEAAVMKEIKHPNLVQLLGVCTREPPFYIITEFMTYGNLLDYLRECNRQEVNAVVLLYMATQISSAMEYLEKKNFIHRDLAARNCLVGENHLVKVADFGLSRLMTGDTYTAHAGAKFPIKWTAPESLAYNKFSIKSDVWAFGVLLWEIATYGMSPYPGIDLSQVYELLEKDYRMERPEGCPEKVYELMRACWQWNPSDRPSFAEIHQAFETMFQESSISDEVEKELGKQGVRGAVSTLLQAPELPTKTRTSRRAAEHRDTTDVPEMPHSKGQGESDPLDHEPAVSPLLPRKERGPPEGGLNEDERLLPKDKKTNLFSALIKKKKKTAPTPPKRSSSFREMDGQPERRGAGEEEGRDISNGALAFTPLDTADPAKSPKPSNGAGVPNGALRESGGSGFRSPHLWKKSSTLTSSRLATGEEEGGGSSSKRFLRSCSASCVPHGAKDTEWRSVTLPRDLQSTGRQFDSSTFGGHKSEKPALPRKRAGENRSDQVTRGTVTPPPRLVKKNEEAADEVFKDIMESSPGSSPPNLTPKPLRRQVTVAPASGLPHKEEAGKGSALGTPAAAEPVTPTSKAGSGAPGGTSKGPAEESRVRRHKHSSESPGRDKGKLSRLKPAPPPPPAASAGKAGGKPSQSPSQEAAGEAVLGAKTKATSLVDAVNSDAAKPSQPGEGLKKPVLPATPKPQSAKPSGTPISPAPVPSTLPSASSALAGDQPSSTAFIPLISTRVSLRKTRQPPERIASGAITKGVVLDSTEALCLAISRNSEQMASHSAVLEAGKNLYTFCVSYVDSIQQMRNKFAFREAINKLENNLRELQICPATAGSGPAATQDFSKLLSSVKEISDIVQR
For test [4] the target is unchanged. To be noted: at 10 µM.
The target of test [5] is Tyrosine-protein kinase ABL2 (Homo sapiens) (UniProt P42684). To be noted: at 1 µM.
Tyrosine-protein kinase ABL2 (Homo sapiens), sequence (P42684 whole entry): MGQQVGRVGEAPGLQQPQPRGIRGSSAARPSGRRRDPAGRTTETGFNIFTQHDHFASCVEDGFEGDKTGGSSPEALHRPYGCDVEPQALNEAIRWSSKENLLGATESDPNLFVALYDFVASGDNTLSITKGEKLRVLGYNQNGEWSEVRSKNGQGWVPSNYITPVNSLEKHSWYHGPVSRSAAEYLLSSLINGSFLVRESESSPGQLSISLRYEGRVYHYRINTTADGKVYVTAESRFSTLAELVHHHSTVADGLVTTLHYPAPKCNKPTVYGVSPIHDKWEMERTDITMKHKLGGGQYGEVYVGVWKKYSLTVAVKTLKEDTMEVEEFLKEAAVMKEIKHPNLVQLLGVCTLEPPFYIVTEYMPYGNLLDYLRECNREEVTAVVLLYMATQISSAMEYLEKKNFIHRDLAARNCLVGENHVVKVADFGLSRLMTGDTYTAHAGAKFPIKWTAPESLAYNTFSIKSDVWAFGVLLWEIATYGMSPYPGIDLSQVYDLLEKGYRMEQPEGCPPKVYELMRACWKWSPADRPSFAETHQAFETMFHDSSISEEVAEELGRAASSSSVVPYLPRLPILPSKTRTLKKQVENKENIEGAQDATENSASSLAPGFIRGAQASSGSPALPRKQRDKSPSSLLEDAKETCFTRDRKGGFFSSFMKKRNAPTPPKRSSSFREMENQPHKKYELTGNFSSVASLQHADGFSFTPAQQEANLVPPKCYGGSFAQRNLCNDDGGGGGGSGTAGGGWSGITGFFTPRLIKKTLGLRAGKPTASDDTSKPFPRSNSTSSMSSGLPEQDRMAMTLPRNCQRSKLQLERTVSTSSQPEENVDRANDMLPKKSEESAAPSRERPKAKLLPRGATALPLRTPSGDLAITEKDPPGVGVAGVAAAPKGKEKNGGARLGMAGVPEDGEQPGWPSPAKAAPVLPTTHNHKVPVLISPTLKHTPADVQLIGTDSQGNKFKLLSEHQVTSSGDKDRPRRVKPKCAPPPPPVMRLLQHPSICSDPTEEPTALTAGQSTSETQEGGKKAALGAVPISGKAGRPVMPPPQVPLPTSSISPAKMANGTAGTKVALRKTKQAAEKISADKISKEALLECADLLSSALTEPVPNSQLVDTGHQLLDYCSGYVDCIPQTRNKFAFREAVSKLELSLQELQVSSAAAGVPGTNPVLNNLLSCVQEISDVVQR
Test [6] has the same target. The following applies: at 10 µM.
For test [7], the target named is T3, Aurora kinase A (Homo sapiens) (UniProt O14965).
T3 sequence (whole entry): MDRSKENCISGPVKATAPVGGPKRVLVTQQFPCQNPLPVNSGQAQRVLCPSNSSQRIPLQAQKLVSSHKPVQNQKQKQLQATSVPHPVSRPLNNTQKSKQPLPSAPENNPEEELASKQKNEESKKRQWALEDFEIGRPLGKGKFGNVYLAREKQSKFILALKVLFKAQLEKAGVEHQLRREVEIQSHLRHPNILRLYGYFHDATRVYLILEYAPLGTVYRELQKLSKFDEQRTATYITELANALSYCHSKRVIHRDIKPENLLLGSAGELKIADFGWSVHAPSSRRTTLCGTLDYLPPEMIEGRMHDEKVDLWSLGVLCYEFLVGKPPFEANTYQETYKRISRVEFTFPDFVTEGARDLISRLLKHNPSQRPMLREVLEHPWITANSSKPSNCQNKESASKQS
To be noted: at 1 µM.

For test [8], the target named is T3, Aurora kinase A (Homo sapiens). To be noted: at 10 µM.
Test [9] addresses Aurora kinase B (Homo sapiens) (UniProt Q96GD4). The following applies: at 1 µM.
The target is the same in test [10]. To be noted: at 10 µM.
In test [11] the target is T4, Aurora kinase C (Homo sapiens) (UniProt Q9UQB9).
T4 sequence (whole entry): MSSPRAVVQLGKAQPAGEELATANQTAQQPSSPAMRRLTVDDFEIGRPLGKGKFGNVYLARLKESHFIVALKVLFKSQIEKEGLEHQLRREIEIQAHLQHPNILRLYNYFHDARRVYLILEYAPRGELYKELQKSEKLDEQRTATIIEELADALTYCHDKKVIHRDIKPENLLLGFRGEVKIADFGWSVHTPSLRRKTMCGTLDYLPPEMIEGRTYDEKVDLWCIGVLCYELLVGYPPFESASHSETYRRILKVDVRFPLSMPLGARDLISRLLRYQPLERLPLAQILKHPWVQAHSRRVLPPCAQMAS
To be noted: at 1 µM.

Test [12] has as its target T4, Aurora kinase C (Homo sapiens). The following applies: at 10 µM.
The target of test [13] is Tyrosine-protein kinase receptor UFO (Homo sapiens) (UniProt P30530). The following applies: at 1 µM.
Tyrosine-protein kinase receptor UFO (Homo sapiens), sequence (P30530 whole entry): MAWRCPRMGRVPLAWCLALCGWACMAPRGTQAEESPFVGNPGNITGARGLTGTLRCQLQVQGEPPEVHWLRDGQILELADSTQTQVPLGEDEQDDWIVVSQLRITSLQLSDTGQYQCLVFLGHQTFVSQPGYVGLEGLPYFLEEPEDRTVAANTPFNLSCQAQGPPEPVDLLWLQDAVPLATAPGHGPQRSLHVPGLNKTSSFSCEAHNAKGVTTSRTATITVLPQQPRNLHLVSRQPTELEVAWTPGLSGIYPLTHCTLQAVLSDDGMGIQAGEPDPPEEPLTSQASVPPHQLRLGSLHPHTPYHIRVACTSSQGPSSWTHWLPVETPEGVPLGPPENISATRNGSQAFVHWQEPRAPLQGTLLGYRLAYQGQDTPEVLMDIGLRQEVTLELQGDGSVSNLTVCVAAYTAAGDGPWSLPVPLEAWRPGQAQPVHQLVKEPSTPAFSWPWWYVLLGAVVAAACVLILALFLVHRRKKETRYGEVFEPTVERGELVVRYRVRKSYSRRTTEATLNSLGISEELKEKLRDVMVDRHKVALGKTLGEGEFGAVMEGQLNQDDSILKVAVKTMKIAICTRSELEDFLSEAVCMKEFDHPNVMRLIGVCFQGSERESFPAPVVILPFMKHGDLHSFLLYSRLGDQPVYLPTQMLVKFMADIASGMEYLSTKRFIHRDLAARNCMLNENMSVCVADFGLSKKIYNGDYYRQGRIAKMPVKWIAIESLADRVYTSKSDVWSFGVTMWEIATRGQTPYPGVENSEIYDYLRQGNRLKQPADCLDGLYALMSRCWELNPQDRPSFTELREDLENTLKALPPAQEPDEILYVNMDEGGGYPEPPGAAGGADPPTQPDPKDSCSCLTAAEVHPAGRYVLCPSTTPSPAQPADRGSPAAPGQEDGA
Test [14] has the same target. The following applies: at 10 µM.
The target in test [15] is Protein-tyrosine kinase 6 (Homo sapiens) (UniProt Q13882). The following applies: at 1 µM.
Protein-tyrosine kinase 6 (Homo sapiens), sequence (Q13882 whole entry, looked up): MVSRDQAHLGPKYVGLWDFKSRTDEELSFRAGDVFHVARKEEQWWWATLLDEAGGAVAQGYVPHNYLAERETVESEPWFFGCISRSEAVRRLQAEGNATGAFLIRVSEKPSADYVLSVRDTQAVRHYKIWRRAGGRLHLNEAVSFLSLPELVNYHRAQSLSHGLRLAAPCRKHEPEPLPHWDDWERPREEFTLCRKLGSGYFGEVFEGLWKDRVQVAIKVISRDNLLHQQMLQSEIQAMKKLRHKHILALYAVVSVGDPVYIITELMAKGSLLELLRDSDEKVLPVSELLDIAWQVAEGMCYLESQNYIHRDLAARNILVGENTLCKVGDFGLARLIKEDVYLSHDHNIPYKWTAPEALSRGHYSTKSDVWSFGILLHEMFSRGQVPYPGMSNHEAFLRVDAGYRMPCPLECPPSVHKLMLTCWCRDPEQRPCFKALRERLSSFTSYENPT
Test [16] shares this target. To be noted: at 10 µM.
Test [17] deals with Tyrosine-protein kinase BTK (Homo sapiens) (UniProt Q06187). To be noted: at 1 µM.
Tyrosine-protein kinase BTK (Homo sapiens), sequence (Q06187 whole entry): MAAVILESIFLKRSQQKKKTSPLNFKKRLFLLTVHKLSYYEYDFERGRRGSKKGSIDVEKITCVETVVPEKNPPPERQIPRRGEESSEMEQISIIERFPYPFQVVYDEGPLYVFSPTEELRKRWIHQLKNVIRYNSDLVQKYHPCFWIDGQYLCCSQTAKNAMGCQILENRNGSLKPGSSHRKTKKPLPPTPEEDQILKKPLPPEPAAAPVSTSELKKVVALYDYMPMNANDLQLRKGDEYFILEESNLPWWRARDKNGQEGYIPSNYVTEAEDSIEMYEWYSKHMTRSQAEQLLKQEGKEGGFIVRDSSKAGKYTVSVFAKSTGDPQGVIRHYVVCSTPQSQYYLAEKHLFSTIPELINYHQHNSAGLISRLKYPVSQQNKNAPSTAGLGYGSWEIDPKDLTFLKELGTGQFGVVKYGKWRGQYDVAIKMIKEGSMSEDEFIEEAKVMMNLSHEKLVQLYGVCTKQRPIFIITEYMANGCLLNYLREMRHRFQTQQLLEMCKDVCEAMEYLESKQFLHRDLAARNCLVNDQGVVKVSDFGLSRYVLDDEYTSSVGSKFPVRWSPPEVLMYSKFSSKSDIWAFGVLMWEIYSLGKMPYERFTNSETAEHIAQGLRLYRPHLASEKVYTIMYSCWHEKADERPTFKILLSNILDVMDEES
Test [18] has the same target. The following applies: at 10 µM.
Test [19] addresses Tyrosine-protein kinase Blk (Homo sapiens) (UniProt P51451). To be noted: at 1 µM.
The target is the same in test [20]. To be noted: at 10 µM.

Aurora kinase B (Homo sapiens), sequence (Q96GD4 whole entry): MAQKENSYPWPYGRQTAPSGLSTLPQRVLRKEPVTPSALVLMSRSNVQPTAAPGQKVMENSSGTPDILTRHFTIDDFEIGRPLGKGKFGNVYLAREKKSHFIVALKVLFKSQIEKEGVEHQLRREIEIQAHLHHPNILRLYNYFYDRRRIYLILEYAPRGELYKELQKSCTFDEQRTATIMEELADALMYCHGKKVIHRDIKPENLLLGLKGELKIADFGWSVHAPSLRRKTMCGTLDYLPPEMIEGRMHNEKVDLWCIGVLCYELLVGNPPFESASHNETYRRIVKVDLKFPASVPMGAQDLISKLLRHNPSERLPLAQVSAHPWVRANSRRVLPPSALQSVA

As to `CC#CC(=O)Nc1cc2c(Nc3ccc(F)c(Cl)c3)ncnc2cn1`, the residual activity in test [1] is 97% (inactive); in [2], 94%; in [3] it was 92%; in [4], 91%; in test [5], 118%; in [6], 74%. The residual activity is 106% in test [7]; 108% in test [8]; 114% in [9]; 85% in test [10]; 99% in test [11]; 73% in test [12]. The residual activity was determined as 82% in [13]; 74% in test [14]; 99% in test [15]; 97% in test [16]; 47% in test [17]; 16% in [18]. The values for the residual activity in test [19] and in test [20] were 82% and 49%, respectively.
As to `O=C1NC(=O)/C(=C/c2ccc3c(c2)OC(F)(F)O3)S1`, the residual activity was 97% (inactive) in test [1]; 97% in test [2]; 103% in [3]; 79% in [4]; 94% in test [5]; 98% in [6]. Moreover, the residual activity stood at 90% in test [7]; 57% in [8]; 74% in [9]; 64% in [10]; 110% in test [11]; 80% in test [12]. In addition, the residual activity came to 98% in test [13]; 84% in test [14]; 110% in test [15]; 104% in test [16]; 86% in test [17]; 95% in test [18]. Also, the residual activity was 119% in test [19] and 94% in test [20].
Consider `Ic1cccc(CSc2nnc(-c3ccncc3)o2)c1`, for which the residual activity is 101% (inactive) in test [1]; 86% in test [2]; 87% in [3]; 70% in [4]; 112% in [5]; 71% in test [6]. Further, the residual activity in [7] is 83%; in [8], 80%; in [9] it was 77%; in [10], 42%; in test [11] it was 79%; in [12] it was 74%. Besides, the residual activity in test [13] stood at 74%; in [14] it was 60%; in [15] it was 105%; in test [16], 96%; in test [17], 79%; in test [18] it was 95%. Further, the residual activity was 87% in test [19] and 61% in [20].
Take `CN(C)CCCn1cc(C2=C(c3c[nH]c4ccccc34)C(=O)NC2=O)c2ccccc21`: the residual activity in [1] is 72% (inactive); in test [2], 108%; in test [3], 108%; in test [4], 108%; in test [5] it was 90%; in [6], 76%. Further, the residual activity turned out to be 100% in [7]; 80% in test [8]; 31% in test [9]; 7% in [10]; 109% in test [11]; 72% in test [12]. The residual activity in test [13] came to 70%; in test [14], 39%; in [15], 110%; in [16], 89%; in test [17] it was 89%; in [18], 72%. Besides, the residual activity amounted to 65% in [19] and 13% in test [20].
As to `CN(C)c1ccc(/C=C2\C(=O)Nc3ccccc32)cc1`, the residual activity in test [1] is 118% (inactive); in test [2], 99%; in test [3], 100%; in test [4] it was 87%; in [5], 103%; in test [6], 89%. In addition, the residual activity came out at 56% in [7]; 26% in test [8]; 13% in test [9]; 4% in test [10]; 88% in [11]; 39% in [12]. Moreover, the residual activity in [13] was determined as 78%; in test [14] it was 49%; in test [15] it was 112%; in test [16], 97%; in test [17], 113%; in [18] it was 86%. Moreover, the residual activity in [19] worked out at 87%; in test [20], 62%.
`NC(=O)c1ccc2[nH]c(-c3ccc(Oc4ccc(Cl)cc4)cc3)nc2c1`: the residual activity in test [1] is 99% (inactive); in test [2], 61%; in [3], 106%; in [4], 130%; in [5] it was 128%; in test [6], 95%. In addition, the residual activity was 88% in test [7]; 86% in test [8]; 68% in [9]; 34% in test [10]; 72% in [11]; 79% in test [12]. Further, the residual activity in test [13] turned out to be 107%; in test [14] it was 70%; in test [15], 102%; in test [16], 103%; in test [17] it was 89%; in test [18], 86%. Further, the results for the residual activity in test [19] and in [20] were 103% and 77%, respectively.
